Compounds with a hit are over-represented: about 18% of the library has one in this group of screens.
VDR inhibitor: Inhibitors of the vitamin D receptor (VDR): qHTS. Vitamin D3 receptor (Homo sapiens), P11473. VDR-SRC2-3 peptide fluorescence polarization, 2 h. Potency, µM, hits mostly inhibitors. 400,000 tested, 0.93% active. AID 504847, 2011
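Two reagent solutions held at 4 deg C in the dark were dispensed, compounds pinned at 23 nl, and the mixture incubated 2 h at room temperature. Read-out: fluorescence polarization of VDR–SRC2-3 peptide binding.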
TDP1 inh: qHTS Assay for Inhibitors of Tyrosyl-DNA Phosphodiesterase (TDP1); 350,000 tested, 0.28% active; AID 485290, 2010; Potency, µM (top dose mostly 130 µM), actives largely listed as inhibitors; Tyrosyl-DNA phosphodiesterase 1 (Homo sapiens), Q9NUW8; recombinant TDP1, AlphaScreen DNA substrate cleavage; note: nearly all actives have a fitted effect of over 40% in size
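AlphaScreen read-out: signal falls as enzyme removes the 3' tyrosine-FITC from a 5'-biotinylated DNA oligo (15 nM, 5 min, RT). Enzyme was E. coli-made recombinant Tdp1 at 1 nM, exposed to compound for 15 min beforehand; beads 10 ug/ml, 10 min.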
DT40 TDP1 CPT: qHTS for Inhibitors of human tyrosyl-DNA phosphodiesterase 1 (TDP1): qHTS in cells in presence of CPT; chicken DT40 Tdp1-/-;hTDP1 cells + 20 nM CPT, ATP luminescence, 48 h; Potency, µM (doses to about 46.2 µM), actives largely listed as inhibitors; 420,000 tested, 12% active; AID 686979, 2013; note: nearly all actives have a fitted effect of over 55% in size
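Cell growth measured by CellTiter-Glo luminescence after a minimum 48 h, 37 C compound exposure with 20 nM CPT in Tdp1-knockout DT40 cells stably expressing hTDP1, seeded 400/well; qHTS titration format.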
PLK1 PBD inh: qHTS for Inhibitors of PLK1-PDB (polo-like kinase 1 - polo-box domain): Primary Screen; 360,000 tested, 2.8% active; Plk1 PBD binding of FITC phosphopeptide, fluorescence polarization; Potency, µM, most hits filed as inhibitors; Serine/threonine-protein kinase PLK1 (Homo sapiens), P53350; note: series mostly up to about 57 µM; nearly all actives have a fitted effect of over 65% in size
Target sequence (P53350 whole entry, looked up, the tested form may be a part): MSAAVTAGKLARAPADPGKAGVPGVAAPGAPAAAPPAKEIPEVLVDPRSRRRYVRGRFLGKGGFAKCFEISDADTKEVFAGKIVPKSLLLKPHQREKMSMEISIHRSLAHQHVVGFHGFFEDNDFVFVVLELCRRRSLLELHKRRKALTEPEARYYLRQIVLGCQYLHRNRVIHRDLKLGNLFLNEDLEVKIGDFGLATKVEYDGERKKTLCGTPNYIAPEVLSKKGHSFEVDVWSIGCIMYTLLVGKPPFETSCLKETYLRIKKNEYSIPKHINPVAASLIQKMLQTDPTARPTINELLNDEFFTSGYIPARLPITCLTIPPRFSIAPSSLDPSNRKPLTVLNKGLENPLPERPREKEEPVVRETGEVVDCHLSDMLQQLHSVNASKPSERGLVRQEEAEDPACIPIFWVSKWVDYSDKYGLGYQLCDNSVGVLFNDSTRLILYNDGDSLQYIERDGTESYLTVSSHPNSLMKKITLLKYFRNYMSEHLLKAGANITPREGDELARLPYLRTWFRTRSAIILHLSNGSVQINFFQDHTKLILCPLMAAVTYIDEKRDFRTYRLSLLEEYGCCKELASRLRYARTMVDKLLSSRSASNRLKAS
KAT2A inh: qHTS Assay for Inhibitors of GCN5L2; 390,000 tested, 0.21% active; GCN5L2 HAT assay, ThioGlo1 CoA-SH fluorescence; Potency, µM (titrated, usually from 58.9 µM), actives largely listed as inhibitors; Histone acetyltransferase KAT2A (Homo sapiens), Q92830
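Fluorescence readout, Ex340nm/Em540nm: ThioGlo1 (50uM final) reacts with free CoA thiol released as 20nM GCN5L2 acetylates H3(1-25) peptide (75uM) using acetyl-CoA (70uM). Compound and enzyme sat 15 min beforehand; 20 min room-temperature reaction.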
TDP1 cell noCPT: qHTS for Inhibitors of human tyrosyl-DNA phosphodiesterase 1 (TDP1): qHTS in cells in absence of CPT | DT40 Tdp1-/- hTDP1 cells, no CPT, ATP luminescence, 48 h | Potency, µM (doses to about 46.2 µM), hits mostly inhibitors | 420,000 tested, 15% active; note: nearly all actives have a fitted effect of over 55% in size
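Compound effects on proliferation are scored in DT40 Tdp1-/-;hTDP1 cells in the absence of CPT. ATP levels (CellTiter-Glo luminescence) are recorded after a ≥48 hr, 37 °C incubation.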
Large screens that a line does not name were inactive. Calls come from the whole dose curve; as a rule, active = well fitted curve in the direction sought with a large enough effect; inconclusive = small, poorly fitted or top-dose-only effect, or another doubt; inactive = no such curve, though single readings can be large; an effect the other way counts as inactive or inconclusive.

COc1ccc(OC)c(S(=O)(=O)Nc2cccc3ccc(O)cc23)c1	TDP1 cell noCPT inconclusive (no result: TDP1 inh, KAT2A inh)
COc1ccc(CNC(=O)Cn2ccc3cc(S(=O)(=O)N4CCCCCC4)ccc32)cc1OC	DT40 TDP1 CPT inconclusive, TDP1 cell noCPT inconclusive (no result: PLK1 PBD inh)
COc1ccc(S(=O)(=O)N2CCCOC2CNC(=O)C(=O)NC2CCCC2)cc1 (stereo unspecified)	none
COc1ccc(CN2CCOc3ccc(CN4CCC(O)(c5cccnc5)CC4)cc3C2)c(C)c1C	DT40 TDP1 CPT inconclusive, TDP1 cell noCPT 16µM (no result: VDR inhibitor, TDP1 inh, PLK1 PBD inh, KAT2A inh)
CC(C)n1c(NCc2cc(Cl)ccc2O)nc2ccccc21	DT40 TDP1 CPT inconclusive, TDP1 cell noCPT 18µM
CCN(CC)S(=O)(=O)c1ccc(C(=O)N2CC(=O)Nc3ccc(F)cc3C2c2ccccc2)cc1 (stereo unspecified)	DT40 TDP1 CPT inconclusive, TDP1 cell noCPT inconclusive (no result: PLK1 PBD inh)
O=C(COc1cccc(C(F)(F)F)c1)Nc1cccc(S(=O)(=O)NC2=NCCCCC2)c1	DT40 TDP1 CPT 23.1µM, TDP1 cell noCPT 25.9µM (no result: TDP1 inh, KAT2A inh)
CCc1ccc(/C=C2/Sc3ccccc3N(CC(=O)NCCCOC)C2=O)cc1	none (no result: VDR inhibitor, DT40 TDP1 CPT, PLK1 PBD inh, TDP1 cell noCPT)
O=C(C1CCC(CNc2c(N3CCCCC3)c(=O)c2=O)CC1)N1CCc2ccccc2C1 (stereo unspecified)	DT40 TDP1 CPT inconclusive, TDP1 cell noCPT 16µM
CN1CCN(S(=O)(=O)c2ccc([N+](=O)[O-])cc2)CC1	none (no result: TDP1 inh)
CCOC(=O)c1c(NC(=O)CSc2cn(CCNC(=O)c3c(F)cccc3F)c3ccccc23)sc2c1CCC2	DT40 TDP1 CPT inconclusive, TDP1 cell noCPT inconclusive (no result: PLK1 PBD inh)
Cc1ccc(CNC(=O)CCc2c(C)c3cc4c(C)coc4cc3oc2=O)cc1	DT40 TDP1 CPT 16µM, TDP1 cell noCPT inconclusive (no result: PLK1 PBD inh)
CCC(=O)OC1(C)C(=O)C=C2C=C(c3ccsc3)OC=C2C1=O (stereo unspecified)	VDR inhibitor inconclusive, DT40 TDP1 CPT inconclusive, PLK1 PBD inh 27µM
Nc1ccc(NC(=O)NC2CCCCC2)cc1[N+](=O)[O-]	none
CCOCCCNC(=O)NC(CCC(C)C)c1c(-n2cccc2)sc2c1CCN(C)C2 (stereo unspecified)	DT40 TDP1 CPT 16.4µM, TDP1 cell noCPT 16.4µM (no result: PLK1 PBD inh)
COc1cc(OC)c(C2C=CC(=O)CC2)c(OC)c1 (stereo unspecified)	none (no result: VDR inhibitor, TDP1 inh, KAT2A inh)
CNC[C@@H](C)NC[C@@H](Cc1ccccc1)NCCc1ccccc1	DT40 TDP1 CPT 8.2µM, TDP1 cell noCPT 4.6µM (no result: TDP1 inh)
O=C(Nc1ccc(Oc2ccccc2)cc1)c1ccc2nc([C@@H]3O[C@H](CO)[C@H](O)[C@H](O)[C@H]3O)[nH]c2c1	none (no result: VDR inhibitor, TDP1 inh, KAT2A inh)
O=C(Nc1ccccc1)OCCOc1ccc(Cl)cc1Cl	DT40 TDP1 CPT inconclusive (no result: TDP1 inh, KAT2A inh)
Cc1cc(=O)[nH]c(/N=C(\N)Nc2ccc(SC(F)F)cc2)n1	DT40 TDP1 CPT inconclusive, TDP1 cell noCPT inconclusive
CCCCCC(=O)N1C[C@H](n2cc(COC(=O)c3ccccc3)nn2)[C@@H](O)C[C@@H]1c1ccccc1	none (no result: VDR inhibitor, TDP1 inh, KAT2A inh)
O=C(Nc1ccccc1N1CCOCC1)C1CCN(S(=O)(=O)c2ccccc2F)CC1	none
Cc1oc2c(c(C)cc3oc(=O)c(CC(=O)NCCc4ccccc4)c(C)c32)c1C	DT40 TDP1 CPT inconclusive, TDP1 cell noCPT inconclusive (no result: PLK1 PBD inh)
Cc1cc(C(=O)N2CCN(S(=O)(=O)c3ccccc3)CC2)c(C)o1	DT40 TDP1 CPT 23.1µM, TDP1 cell noCPT inconclusive
Cc1cccc(NC(c2cccc(Cl)c2)c2ccc3cccnc3c2O)n1 (stereo unspecified)	DT40 TDP1 CPT 5.2µM, TDP1 cell noCPT 5.2µM (no result: TDP1 inh, PLK1 PBD inh)
COC(=O)c1ccccc1NC(=O)C1(c2cccs2)CCOCC1	DT40 TDP1 CPT inconclusive, TDP1 cell noCPT 20.6µM (no result: PLK1 PBD inh)
COCc1cccc(-c2csc(C(C)(O)c3ccc(OC)cc3)n2)c1 (stereo unspecified)	DT40 TDP1 CPT inconclusive, TDP1 cell noCPT inconclusive (no result: VDR inhibitor, TDP1 inh, KAT2A inh)
Cc1ccc(N2C(=O)C(CN3CCCCC3)C2c2ccccc2)cc1 (stereo unspecified)	DT40 TDP1 CPT inconclusive, TDP1 cell noCPT 18.4µM
O=C(Nc1ccccc1F)C(Cc1ccccc1)N1Cc2ccccc2C1=O (stereo unspecified)	none (no result: PLK1 PBD inh)
CCCCNC(=S)Nc1ccc([N+](=O)[O-])cc1	DT40 TDP1 CPT inconclusive, TDP1 cell noCPT 23µM
COc1ccc(NC(=O)NCc2ccccn2)c(OC)c1	none
CCN1CCN(CCNC(=O)c2ccc3c(c2)N(Cc2ccc(F)cc2)C(=O)/C(=C/c2ccccc2)S3)CC1	DT40 TDP1 CPT 12µM, TDP1 cell noCPT 8.2µM
COc1ccc(NC(=O)COc2ccc(S(=O)(=O)NC3CCCCC3)cc2)c(OC)c1	DT40 TDP1 CPT 15µM, TDP1 cell noCPT 16µM (no result: PLK1 PBD inh)
NC(=O)c1cc2ccncc2c2ccccc12	DT40 TDP1 CPT 13µM, TDP1 cell noCPT 6.5µM
Cc1ccc2nc(Nc3ccccc3)c(C=O)c(=O)n2c1	none
OC(c1ccccc1)(c1nc(-c2ccc3ccccc3c2)cs1)C(F)(F)F (stereo unspecified)	DT40 TDP1 CPT 21µM, TDP1 cell noCPT inconclusive (no result: VDR inhibitor, TDP1 inh, KAT2A inh)
CC(C)N(Cc1ccccc1)C(=S)Nc1ccc(F)cc1	none

Screens (PubChem BioAssay)
